# According to publication PMC7826789 (International Journal of Molecular Sciences, 2021):
# System: T1, AMPK-alpha1
# T1 construct: gene PRKAA1
# Settings: Compound Concentration (nM):1000
# 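Further: KINOMEscan scanMAX binding as percent activity remaining versus control; lower means stronger binding.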
row,Compound,Percent Control
1,COc1ccccc1-c1cc(/C=C2\C(=O)Nc3ncc(Br)cc32)cc(Br)c1O [GW442130X],100%
2,NS(=O)(=O)c1ccc(N/N=C2\C(=O)Nc3ccc(C(=O)NCc4ccncc4)cc32)cc1 [GW300657X],78%
3,Cl.O=C(O[C@H]1CN[C@H](C#Cc2cc3ncnc(Nc4ccc5c(cnn5Cc5ccccc5)c4)c3s2)C1)N1CCOCC1 [GSK200398A],100%
4,Cl.O=S1CCN(Cc2ccc(-c3ccc4ncnc(Nc5ccc(OCc6ccccc6)c(F)c5)c4c3)o2)CC1 [GW576924A],100%
5,Cl.c1ccc(Cc2nc3ccc(Nc4ncnc5ccccc45)cc3[nH]2)cc1 [GR269666A],100%
6,COc1cccc(-c2c[nH]c3c(N/N=C/c4ccncc4)ncnc23)c1 [GW814408X],100%
7,Cl.O=C(Nc1ccc(Oc2ccc3[nH]c(NC(=O)c4ccccc4)nc3c2)cc1)Nc1cc(C(F)(F)F)ccc1F [GW709042A],56%
8,CCn1c(-c2nonc2N)nc2c(C#CC(C)(C)O)nc(OCCNC)cc21.Cl [GSK949675],100%
9,CN(C)c1cc2c(Nc3ccc4c(cnn4Cc4ccccc4)c3)ncnc2cn1 [GW282974X],90%
10,C[C@@H](Oc1cc(-n2cnc3ccc(OC4CCN(C)CC4)cc32)sc1C(N)=O)c1ccccc1Cl [GSK579289A],45%
11,CCc1ccc(Oc2nccc(-c3c(-c4ccc(F)cc4)ncn3C3CCNCC3)n2)cc1 [SB-242719],100%
12,NS(=O)(=O)c1ccc(N/N=C2\C(=O)Nc3ccc(-c4cnco4)cc32)cc1 [GW276655],95%
13,COc1cc(C)c(N(C)C(=O)CN(C)C)cc1Nc1nc(Nc2cccc(F)c2C(N)=O)c2cc[nH]c2n1 [GSK2219385],100%
14,COc1ccc2[nH]c3c4[nH]c5ccc(OC)cc5c4c4c(c3c2c1)C(=O)NC4=O [GW296115X],44%
15,COc1cc(C=NNc2ncnc3c2cnn3-c2ccccc2)ccc1O [GW513184X],100%
16,NS(=O)(=O)c1ccc(N/N=C2\C(=O)Nc3ccc(Cl)cc32)cc1 [GW280670X],100%
17,COc1cc(N2CCN(C(C)C)CC2)ccc1Nc1nc(Nc2ccc(F)cc2C(=O)NC[C@@H](O)CO)c2cc[nH]c2n1 [GSK1392956A],100%
18,Cc1cc(O)cc(C)c1/C=C/c1cncc(C(N)=O)c1 [GW435821X],100%
19,COC(=O)Nc1nc2ccc(Oc3ccc(NC(=O)Nc4cc(C(F)(F)F)ccc4F)cc3)cc2s1.Cl [GW693917A],69%
20,CC(C)COC(=O)c1ccc2c(c1)/C(=C/Nc1ccc(S(N)(=O)=O)cc1)C(=O)N2 [GW416981X],100%
21,CCS(=O)(=O)c1ccc(OC)c(Nc2ncc(-c3cccc(OC)c3)o2)c1 [GW580509X],100%
22,COc1cccc(-n2ncc3c(N/N=C/c4ccncc4)ncnc32)c1 [GW784752X],100%
23,COc1ccc2c(-c3ccnc(Nc4cccc(OC(F)(F)F)c4)n3)cnn2n1 [GW810372X],100%
24,O=C1Nc2ccc(C(=O)c3ccco3)cc2C1=Cc1cc(Cl)c(O)c(Cl)c1 [GW406108X],90%
25,NS(=O)(=O)c1ccc(Nc2ncc(-c3ccccc3)o2)cc1 [GW572399X],100%
26,COc1cc2ncn(-c3cc(O[C@H](C)c4ccccc4Cl)c(C(N)=O)s3)c2cc1OC [GSK237701A],54%
27,Nc1ncnc2occ(-c3ccc(NC(=O)Nc4cc(C(F)(F)F)ccc4F)cc3)c12 [GW770249X],100%
28,NS(=O)(=O)c1ccc(N/N=C2\C(=O)Nc3ccc(C(=O)NCCc4c[nH]cn4)cc32)cc1 [GW300660X],100%

# System: T2, AMPK-alpha2
# T2 construct: gene PRKAA2
# Settings: Compound Concentration (nM):1000
row,Compound,Percent Control
1,Cl.O=C(Nc1ccc(Oc2ccc3[nH]c(NC(=O)c4ccco4)nc3c2)cc1)Nc1cc(C(F)(F)F)ccc1F [GW683134A],82%
2,O=C(Nc1n[nH]c2nc(-c3ccc(O)cc3)c(Br)cc12)C1CC1 [SB-725317],100%
3,COc1cc2ncnc(Nc3ccc4c(cnn4Cc4ccccc4)c3)c2cc1OC.Cl [GW282449A],100%
4,CN(C)CCNC(=O)Nc1ccc(N(C)c2ccnc(Nc3ccc(CS(C)(=O)=O)cc3)n2)cc1.Cl [GW830900A],74%
5,CC1=C(C(=O)Nc2ccc3[nH]ncc3c2)C(c2ccc(Cl)c(Cl)c2)CC(=O)N1 (centres unmarked) [GSK299115A],97%
6,COc1ccc(COc2ccc(Cc3cnc(N)nc3N)cc2OC)cc1 [GW632580X],99%
7,CCS(=O)(=O)c1ccc(OC)c(Nc2ncc(-c3cccc(F)c3)o2)c1 [GW621970X],91%
8,COc1cc(/C=N/Nc2ncnc3[nH]ncc23)ccc1O [GW578748X],54%
9,C/C(Nc1ccc(S(N)(=O)=O)cc1)=C1/C(=O)Nc2ccccc21 [GW335962X],87%
10,CN1CCN(C(=O)c2ccc(NC(=O)Nc3ccc(N(C)c4ccnc(Nc5ccc(CS(C)(=O)=O)cc5)n4)cc3)cc2)CC1.Cl [GW830263A],87%
11,CC1=C(C(=O)Nc2ccc3[nH]ncc3c2)C(c2ccc3ccccc3c2)CC(=O)N1 (centres unmarked) [GSK270822A],81%
12,COc1ccc2cc(-c3c(-c4ccncc4)nc(-c4ccc(S(C)(=O)=O)cc4C)n3C)ccc2c1 [SB-633825],90%
13,COc1ccccc1-c1cc(/C=C2\C(=O)Nc3ncc(Br)cc32)cc(Br)c1O [GW442130X],94%
14,NS(=O)(=O)c1ccc(N/N=C2\C(=O)Nc3ccc(C(=O)NCc4ccncc4)cc32)cc1 [GW300657X],83%
15,Cl.O=C(O[C@H]1CN[C@H](C#Cc2cc3ncnc(Nc4ccc5c(cnn5Cc5ccccc5)c4)c3s2)C1)N1CCOCC1 [GSK200398A],92%
16,Cl.O=S1CCN(Cc2ccc(-c3ccc4ncnc(Nc5ccc(OCc6ccccc6)c(F)c5)c4c3)o2)CC1 [GW576924A],100%
17,Cl.c1ccc(Cc2nc3ccc(Nc4ncnc5ccccc45)cc3[nH]2)cc1 [GR269666A],100%
18,COc1cccc(-c2c[nH]c3c(N/N=C/c4ccncc4)ncnc23)c1 [GW814408X],85%
19,Cl.O=C(Nc1ccc(Oc2ccc3[nH]c(NC(=O)c4ccccc4)nc3c2)cc1)Nc1cc(C(F)(F)F)ccc1F [GW709042A],100%
20,CCn1c(-c2nonc2N)nc2c(C#CC(C)(C)O)nc(OCCNC)cc21.Cl [GSK949675],100%

row,Compound,Percent Control
1,CN(C)c1cc2c(Nc3ccc4c(cnn4Cc4ccccc4)c3)ncnc2cn1 [GW282974X],100%
2,C[C@@H](Oc1cc(-n2cnc3ccc(OC4CCN(C)CC4)cc32)sc1C(N)=O)c1ccccc1Cl [GSK579289A],100%
3,CCc1ccc(Oc2nccc(-c3c(-c4ccc(F)cc4)ncn3C3CCNCC3)n2)cc1 [SB-242719],99%
4,NS(=O)(=O)c1ccc(N/N=C2\C(=O)Nc3ccc(-c4cnco4)cc32)cc1 [GW276655],100%
5,COc1cc(C)c(N(C)C(=O)CN(C)C)cc1Nc1nc(Nc2cccc(F)c2C(N)=O)c2cc[nH]c2n1 [GSK2219385],100%
6,COc1ccc2[nH]c3c4[nH]c5ccc(OC)cc5c4c4c(c3c2c1)C(=O)NC4=O [GW296115X],54%
7,COc1cc(C=NNc2ncnc3c2cnn3-c2ccccc2)ccc1O [GW513184X],100%
8,NS(=O)(=O)c1ccc(N/N=C2\C(=O)Nc3ccc(Cl)cc32)cc1 [GW280670X],88%
9,COc1cc(N2CCN(C(C)C)CC2)ccc1Nc1nc(Nc2ccc(F)cc2C(=O)NC[C@@H](O)CO)c2cc[nH]c2n1 [GSK1392956A],100%
10,Cc1cc(O)cc(C)c1/C=C/c1cncc(C(N)=O)c1 [GW435821X],83%
11,COC(=O)Nc1nc2ccc(Oc3ccc(NC(=O)Nc4cc(C(F)(F)F)ccc4F)cc3)cc2s1.Cl [GW693917A],82%
12,CC(C)COC(=O)c1ccc2c(c1)/C(=C/Nc1ccc(S(N)(=O)=O)cc1)C(=O)N2 [GW416981X],92%
13,CCS(=O)(=O)c1ccc(OC)c(Nc2ncc(-c3cccc(OC)c3)o2)c1 [GW580509X],100%
14,COc1cccc(-n2ncc3c(N/N=C/c4ccncc4)ncnc32)c1 [GW784752X],86%
15,COc1ccc2c(-c3ccnc(Nc4cccc(OC(F)(F)F)c4)n3)cnn2n1 [GW810372X],100%
16,O=C1Nc2ccc(C(=O)c3ccco3)cc2C1=Cc1cc(Cl)c(O)c(Cl)c1 [GW406108X],94%
17,NS(=O)(=O)c1ccc(Nc2ncc(-c3ccccc3)o2)cc1 [GW572399X],95%
18,COc1cc2ncn(-c3cc(O[C@H](C)c4ccccc4Cl)c(C(N)=O)s3)c2cc1OC [GSK237701A],100%
19,Nc1ncnc2occ(-c3ccc(NC(=O)Nc4cc(C(F)(F)F)ccc4F)cc3)c12 [GW770249X],86%
20,NS(=O)(=O)c1ccc(N/N=C2\C(=O)Nc3ccc(C(=O)NCCc4c[nH]cn4)cc32)cc1 [GW300660X],100%
